ELG1 DNA repair – inhibitors of ELG1-dependent DNA repair in HEK293T cells; HEK293T ELG1-luciferase reporter, luminescence, 16 h; DNA damage induced by 5-fluorouridine; Potency, µM (highest dose often 46.1 µM), for the others: at the highest dose activity change, negative = inhibition, usual class: inhibitors; 330,000 tested, 2.3% active; note: % is set by controls: 0 for no effect and ±100 for the full control effect; nearly all actives have a fitted effect of over 55% in size
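Cells (2,000 per well) received 5-fluorouridine plus test compound or DMSO and were incubated 16 hr at 37 °C, 5% CO2. Luciferase activity was read by luminescence 30 min after ONE-Glo addition; signal suppression marked inhibition of damage-induced ELG1 function.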
ELG1 genotoxic – inducers of genotoxicity in HEK293T ELG1-luciferase cells. Potency, µM (highest dose often 46 µM), for the others: at the highest dose activity change, positive = activation, actives largely listed as activators. HEK293T ELG1-luciferase reporter, luminescence, 16 h. 330,000 tested, 1.3% active. AID 504466; note: % of control where 0% means no effect; nearly all actives have a fitted effect of over 60% in size
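HEK293T cells expressing luciferase-tagged ELG1 were treated with compound or DMSO for 16 hr at 37°C. Luciferase activity was then read after 30 min with ONE-Glo at room temperature; rising signal flags genetic stress.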
FLuc counter – firefly luciferase modulation, counter-screen for miR-21 project; P08659; purified FLuc, Km substrates, luminescence inhibition; Potency, µM (doses to about 57.5 µM), without a hit: top-dose activity change, negative = inhibition, hits mostly inhibitors; 360,000 tested, 6.9% active;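 note: plate controls were vehicle for no effect and reference inhibitor for full effect; nearly all actives have a fitted effect of over 55% in size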
Target sequence (P08659 whole entry, looked up): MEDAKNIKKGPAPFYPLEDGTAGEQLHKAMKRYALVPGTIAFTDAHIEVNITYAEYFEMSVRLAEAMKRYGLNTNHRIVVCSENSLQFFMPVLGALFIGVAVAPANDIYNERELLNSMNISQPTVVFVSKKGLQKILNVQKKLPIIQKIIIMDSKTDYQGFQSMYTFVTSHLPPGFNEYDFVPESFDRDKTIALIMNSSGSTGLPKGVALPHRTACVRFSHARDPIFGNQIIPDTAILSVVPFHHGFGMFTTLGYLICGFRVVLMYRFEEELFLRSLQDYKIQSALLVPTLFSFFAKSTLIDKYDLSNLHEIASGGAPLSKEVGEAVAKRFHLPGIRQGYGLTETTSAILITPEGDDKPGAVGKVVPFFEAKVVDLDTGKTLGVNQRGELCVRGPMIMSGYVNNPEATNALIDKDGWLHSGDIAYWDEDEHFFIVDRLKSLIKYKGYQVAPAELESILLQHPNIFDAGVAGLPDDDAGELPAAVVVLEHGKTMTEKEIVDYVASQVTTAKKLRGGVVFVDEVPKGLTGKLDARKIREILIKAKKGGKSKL
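Purified P. pyralis luciferase, 10 nM final, with Km-level 10 uM D-luciferin and 10 uM ATP in 50 mM Tris acetate pH 7.5, 10 mM Mg acetate, 0.01% Tween-20, 0.05% BSA; 6-point qHTS titration about 60 µM downward; luminescence read.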
NPC1 prom act – NPC1 promoter activation; 320,000 tested, 2.4% active; Huh7 NPC1 promoter luciferase reporter, 24 h; Potency, µM (top dose mostly 9.22 µM), for inactives: top-dose activation, usual class: activators; note: % of control where 0% means no effect; nearly all actives have a fitted effect of over 60% in size
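Readout is luciferase luminescence, reflecting NPC1 promoter activation in stably transfected Huh7 cells after 24 h compound exposure at 37 °C in reduced-serum medium with 10% FBS.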
SMN2 splice up – increases expression of the SMN2 splice variant | 210,000 tested, 2.8% active | AID 1458 | HEK293 SMN2-luciferase splicing reporter, luminescence, 30-36 h | Potency, µM (top dose mostly 46.1 µM), for inactives: at the highest dose activity change, positive = activation, hits mostly activators; note: % of control where 0% means no effect; nearly all actives have a fitted effect of over 55% in size
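qHTS luciferase splicing reporter: luminescence rises when SMN2 exon 7 is included in transfected HEK293 cells. Compound exposure lasted 30-36 h at 37C, with 4.5 mM final sodium butyrate as control, followed by a ONE-Glo read.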
Rab9 promoter act – activates the Rab9 promoter; 320,000 tested, 2.8% active; Potency, µM (highest dose often 9.22 µM), for inactives: top-dose activation, negative = inhibition, most hits filed as activators; Huh7 Rab9 promoter-luciferase reporter, luminescence, 24 h; note: % of control where 0% means no effect; nearly all actives have a fitted effect of over 60% in size
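Cell-based reporter: Huh7 stable for Rab9 promoter-driven luciferase, plated in reduced-serum medium with 10% FBS at 1500 cells/well, compound-treated 24 h at 37 °C, luminescence read after 10 min reagent.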
The depositor's hits bear a star; ? = inconclusive; / = no result shown; [ ] = remark or other dose. Only some compounds are listed: those with a hit (about 9.3% of all), similar ones and a draw of the others. Calls come from the whole dose curve; as a rule, active = well fitted curve in the direction sought with a large enough effect; inconclusive = small, poorly fitted or top-dose-only effect, or another doubt; inactive = no such curve, though single readings can be large; an effect the other way counts as inactive or inconclusive. Potency is the fitted concentration of half-maximal effect.

SMILES	ELG1 DNA repair	ELG1 genotoxic	FLuc counter	NPC1 prom act	SMN2 splice up	Rab9 promoter act
Cc1ccc(NC(CC(=O)c2ccccc2)C(=O)O)cc1Cl (stereo unspecified)	?	?	2.1µM*	10%	/	?
COc1ccc(-c2nsc3c(N4CCN(C(=O)c5ccco5)CC4)ncnc23)cc1	19%	-4%	?	16%	-34%	26%
Nc1nc(SCC(=O)Nc2cccc(S(=O)(=O)N3CCCCCC3)c2)n[nH]1	-5%	-1%	17µM*	2%	-10%	-1%
O=C(Nc1ccc(F)c(Cl)c1)C1Cc2ccccc2CN1S(=O)(=O)c1ccc(F)cc1 (stereo unspecified)	/	/	-8%	/	15%	/
COc1cccc(C(=O)Nc2cccc(OCC(=O)c3ccccc3)c2)c1	?	-15%	12µM*	2%	-17%	2%
Cc1nn(C)c(C(=O)Nc2ccn(Cc3c(F)c(F)cc(F)c3F)n2)c1[N+](=O)[O-]	-19%	-1%	-1%	3%	-6%	0%
COc1ccc(NC(=S)Nc2ccccn2)cc1	?	?	13µM*	3.2µM*	/	2.5µM*
Cc1ccc(NC(=O)N2CCCN(C(=O)OC(C)(C)C)CC2)cc1Cl	-4%	0%	-5%	1%	/	-3%
Cc1nnc(NC(=O)c2ccc(S(=O)(=O)N(C)Cc3ccccc3)cc2)o1	-29%	-10%	6%	-3%	-23%	-4%
O=C(NCCc1ccccc1)c1cnc2ccccn2c1=O	?	21%	11µM*	0.89µM*	4µM*	0.56µM*
COc1cc(CNC(=O)c2cccc(COc3ccc(Cl)cc3)c2)cc(OC)c1	?	?	11µM*	0.71µM*	2.5µM*	0.22µM*
COC(C[C@@H](O)CC(=O)[C@H](C)OCc1ccccc1)OC	16%	1%	0%	-3%	/	-6%
Cc1cc(C)cc(C(=O)Nc2nc3ccccc3[nH]2)c1	?	?	11µM*	2.5µM*	/	?
O=C(NCc1ccccc1)C1CCCN(c2cnccn2)C1 (stereo unspecified)	12%	1%	2%	-1%	/	0%
Cc1ccc(C(=O)Nc2sc(C(=O)N(C)C)c(C)c2C#N)cc1	1%	9%	?	-1%	26%	-2%
O=C(Nc1ccc(N2CCCC2)cc1)c1ccccc1F	?	?	2.1µM*	0.5µM*	2.8µM*	0.5µM*
Cc1ccc2nc(SCC(=O)Nc3ccccc3N3CCOCC3)c(C#N)cc2c1	4.1µM*	-2%	1%	-30%	-11%	-22%
CC[C@]1(C(=O)OC)[C@H]2C(=O)N(C)C(=O)[C@H]2[C@H]2CN=C(SCc3ccc(C(=O)OC)cc3)N21	1%	11%	/	/	/	/
COc1ccc(NS(=O)(=O)c2cc3c4c(c2)CCN4C(=O)CC3)cc1OC	7%	0%	-1%	-4%	/	-6%
CC(=O)Nc1cccc(Oc2nc(-c3ccccn3)nc3ccccc23)c1	0%	-15%	15µM*	-6%	/	-1%
COc1ccc(-c2nc(SCC(=O)Nc3cc(C)on3)n[nH]2)cc1	-17%	11%	21µM*	0%	-11%	1%
O=C(Nc1ncccc1Cl)c1ccc2c(c1)OCCO2	?	5.2µM*	13µM*	3.2µM*	10µM*	2.5µM*
O=C(Nc1ccccc1Cl)N1CCN(c2ccc3nnc(-c4ccc(F)cc4)n3n2)CC1	21µM*	-7%	3%	-4%	-12%	3%
CCc1cccc(C)c1NC(=O)C1CCCO1 (stereo unspecified)	3%	4%	1%	0%	-8%	-3%
NC(=O)c1ccccc1NC(=O)C1CCCN(c2ncnc3onc(-c4ccc(F)cc4)c23)C1 (stereo unspecified)	/	/	-14%	/	/	/
Cc1ccc(Nc2cc(-n3nc(C)cc3C)ncn2)c(C)c1	?	-6%	1%	0%	-21%	-3%
COc1ccc(CC(=O)Nc2nc(-c3ccc(OC)c(OC)c3)cs2)cc1OC	18µM*	-29%	-7%	-10%	/	-9%
CCOc1ccc(-c2nc(C#N)c(NC3CC3)o2)cc1	?	30%	15µM*	13%	27%	?

Screens (PubChem)
